# Results filed as inconclusive are left out. Where a call stands in place of a potency, no number is given. Active and inactive are the calls of the source. The call rests on the fitted dose curve.
# Target: Beta-2 adrenergic receptor (Homo sapiens) (UniProt P07550)
# Assay: Adrenergic beta2 receptor (ADRB2) small molecule antagonists, cell-based qHTS assay (AID 1963592); further: nearly all actives have a fitted effect of over 50% in size
# Conditions: CHO-ADRB2 cells, isoproterenol-stimulated cAMP HTRF ratio, 0.5 h; series mostly up to 92.4 µM
# Excerpt: U.S. Tox21 Program National Center for Advancing Translational Sciences [NCATS] Division of Preclinical Innovation [DPI] U.S. Environmental Protection Agency [EPA] National Institutes of Environmental Health Sciences [NIEHS] National Toxicology Program [NTP] U.S. Food and Drug Administration [FDA] Tox21 Assay Overview: Beta adrenergic receptors (Beta-ARs) belong to the G-protein coupled receptor (GPCR) superfamily, includes three subtypes - beta1, beta2, and beta3. Beta1-AR is the predominant receptor subtype expressed in the heart, and beta2-AR is expressed in the kidney, lung, blood vessel and in the heart, and beta3 is found in the adipocytes. Beta1 and 2 ARs couple to Gs protein and elevate cyclic adenosine mono phosphate (cAMP), which activates protein kinase A and leads to the downstream signaling responsible for the physiological actions. Beta-AR agonists or antagonists are the most prescribed therapeutic agents for heart failure and asthma, and these were one of the first target receptors for the rational drug design. Tox21 10K compound library was screened using the cAMP-Gs dynamic assay (Cisbio Bioassays, Shelton, CT) to identify agonists/antagonists of the Gs-coupled human adrenergic, beta2 receptor (ADRB2) in the CHO-ADRB2 cell line (Codex BioSolutions, Inc. Gaithersburg, MD), which stably over-expresses ADRB2. The principle of cAMP-Gs dynamic assay is based on HTRF technology, which facilitates the fluorescence resonance energy transfer (FRET) between donor Europium cryptate and acceptor d2-labeled cAMP. The cAMP generated within cells competes with the red acceptor, d2-labled cAMP, for binding to the monoclonal anti-cAMP-cryptate (Europium donor). An increase in intracellular cAMP leads to the disruption of FRET signal, and the signal is inversely proportional to the cAMP concentration. Propranolol HCl (Sigma-Aldrich, St. Louis, MO) was used as a positive control in the screening.
# Tox21 Assay Protocol Summary: CHO-ADRB2 cells were dispensed at 1,000/well in 4uL assay medium into white/solid 1536-well plates (Greiner Bio-One North America Inc., Monroe, NC) using a Multidrop Combi dispenser (ThermoFisher Scientific, Waltham, MA). The assay plates were incubated at 37C and 5% CO2 for an overnight (18-20hr). Then positive control and test compounds dissolved in DMSO were transferred to the assay plates at 23nL using a Pintool station (Wako, San Diego, CA). Following the compound and positive control transfer, 1uL agonist-stimulation mix containing 1nM Isoproterenol HCl, 100uM IBMX and 25uM Ro-20-1724 was added to each well of the assay plates using BioRAPTR Flying Reagent Dispenser (FRD, Beckman Coulter, Brea, CA). The assay plates were incubated at room temperature for 0.5hr. Then 2.5ul each d2-labled cAMP and anti-cAMP-cryptate solutions were added separately to each well of the assay plates using an FRD and the assay plates were incubated at room temperature for 1hr. The fluorescence signal was measured at two different wavelengths (665nm and 615nm) using an Envision plate reader (Perkin Elmer, Shelton, CT). Data were expressed as the ratio of 665 nm/615 nm.
# Potency means the concentration at half of the fitted maximal effect.
# Chain of Beta-2 adrenergic receptor (Homo sapiens) (P07550 whole entry, looked up): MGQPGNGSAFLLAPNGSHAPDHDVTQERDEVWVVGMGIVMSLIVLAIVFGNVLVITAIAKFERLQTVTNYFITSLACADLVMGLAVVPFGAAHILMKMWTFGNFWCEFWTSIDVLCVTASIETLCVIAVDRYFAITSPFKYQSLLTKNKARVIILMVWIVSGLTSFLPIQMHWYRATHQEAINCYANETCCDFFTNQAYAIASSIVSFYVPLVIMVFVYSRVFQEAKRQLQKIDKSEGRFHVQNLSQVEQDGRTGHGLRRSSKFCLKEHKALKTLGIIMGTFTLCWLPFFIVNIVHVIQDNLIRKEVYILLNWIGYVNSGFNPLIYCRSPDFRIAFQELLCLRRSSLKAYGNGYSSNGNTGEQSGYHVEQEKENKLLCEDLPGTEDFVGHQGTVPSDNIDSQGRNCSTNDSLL
row,Compound,Potency
1,CCN(CC)CCNC(=O)COc1ccc(Cl)cc1,inactive
2,CC(=O)OC(C)(C)Cc1ccccc1,inactive
3,O=C(CCCCC(=O)Nc1c(I)cc(I)c(C(=O)O)c1I)Nc1c(I)cc(I)c(C(=O)O)c1I,inactive
4,Cc1ccc(CCn2c3c(c4cc(Cl)ccc42)CN(C)CC3)cn1,inactive
5,[Cu+],inactive
6,O=[N+]([O-])c1c(Cl)cc(Cl)cc1Cl,inactive
7,CCCCC/C=C/CC(=O)OC,inactive
8,CC(C)(C)c1cc(CCC(=O)NCCCCCCNC(=O)CCc2cc(C(C)(C)C)c(O)c(C(C)(C)C)c2)cc(C(C)(C)C)c1O,inactive
9,CCOC(=O)CC(C)O (stereo not given),inactive
10,C/C=C(\C)C=O,inactive
11,CCCCCCCCCCCCC,inactive
12,O=C(CCCl)NCCc1ccccc1,inactive
13,Nc1nc(Cl)nc2c1ncn2[C@@H]1O[C@H](CO)[C@@H](O)[C@@H]1F,inactive
14,N#C/C(=C1\SCC(c2ccccc2Cl)S1)n1ccnc1 (stereo not given),inactive
15,CCCCCCCCCOC(=O)c1ccc(O)cc1,inactive
16,CCOC(=O)c1cnc2c(cnn2CC)c1NN=C(C)C,inactive
17,CN1C(=O)N(C)C(O)C1O (stereo not given),inactive
18,O=C(COCCOCCOCC(=O)Nc1c(I)cc(I)c(C(=O)O)c1I)Nc1c(I)cc(I)c(C(=O)O)c1I,inactive
19,Cc1ccc(S(=O)(=O)NC(=O)NN2CC3CCCC3C2)cc1 (stereo not given),inactive
20,CCOc1cc([N+](=O)[O-])c(OCC)cc1N1CCOCC1,inactive

row,Compound,Potency
1,COc1ccccc1OCC(O)CN1CCN(CC(=O)Nc2c(C)cccc2C)CC1 (stereo not given),11.9 µM (active)
2,CCCCCCCC,inactive
3,CC(=O)C=O,inactive
4,NC(=O)NS(=O)(=O)c1ccc(N)cc1,inactive
5,OC1(c2ccccc2)CCNCC1,inactive
6,COCCOCC(OC)OC,inactive
7,CC(C)(O)c1ccc(CNC(=O)c2cccnc2Oc2ccc3nonc3c2)cc1,inactive
8,CC(=O)OC(C)c1ccccc1 (stereo not given),inactive
9,NC(=O)COCCN1CCN(C(c2ccccc2)c2ccc(Cl)cc2)CC1 (stereo not given),inactive
10,CC(C)(C)CC(=O)OCC(=O)[C@@]1(O)CC[C@H]2[C@@H]3CCC4=CC(=O)C=C[C@]4(C)[C@H]3[C@@H](O)C[C@@]21C,inactive
11,CCOC(=O)c1ccccc1,inactive
12,Nc1nc(CC(=O)O)cs1,inactive
13,NS(=O)(=O)c1cc2c(cc1Cl)CN(C1CCCCC1)C2=O,inactive
14,OCCSc1ccccc1,inactive
15,CC/C=C\CCOC(=O)c1ccccc1O,inactive
16,CC(C)c1ccc(C#N)cc1,inactive
17,OC(CCN1CCCCC1)(c1ccccc1)c1ccccc1,inactive
18,CN1CCCCC1CCN1c2ccccc2Sc2ccc(S(C)=O)cc21 (stereo not given),inactive
19,CN(C)CCCSc1ccccc1NC(=O)/C=C/c1ccccc1,inactive
20,CC(C)CCCC(=O)O,inactive

# Source: PubChem BioAssay (Tox21)
